Measured values published in PubChem BioAssay (NCI).
The panel holds about 83,000 compounds, 20% with a hit somewhere; the sample as a whole holds those more often.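 In brief: 96-well plates, 48 h treatment, single concentration, percent growth endpoint.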 Unmarked numbers belong to inactive results. The source made the active and inactive calls. The calls were made as follows: active = growth percent below 10; inactive = the rest.

Experiments:
Assay in all cases: NCI-60 one-dose screen, 48 h (100 = growth as untreated, 0 = no growth, -100 = all killed)
Conditions in all cases: 10 µM
[1] = test system: NCI-H23 lung
[2] = test system: NCI-H226 lung
[3] = test system: HOP-62 NSCLC
[4] = test system: NCI-H460 lung
[5] = test system: HOP-92 NSCLC
[6] = test system: NCI-H522 lung
[7] = test system: A549/ATCC NSCLC
[8] = test system: 786-0 renal
[9] = test system: COLO 205 colon
[10] = test system: DU-145 prostate
[11] = test system: K-562 leukemia
[12] = test system: MALME-3M melanoma
[13] = test system: MDA-MB-231 breast
[14] = test system: RXF 393 renal
[15] = test system: SF-268 CNS
[16] = test system: SF-295 CNS
[17] = test system: SF-539 CNS
[18] = test system: UACC-257 melanoma
[19] = test system: NCI-H322M lung
[20] = test system: M14 melanoma

CC(=O)OC/C=C(/C)C[P+](c1ccccc1)(c1ccccc1)c1ccccc1
growth [1]: 80.1% | growth [2]: 66% | growth [3]: 65.6% | growth [4]: 40.3% | growth [5]: 64.3% | growth [6]: 74.6% | growth [7]: 64.6% | growth [8]: 74.5% | growth [9]: 48.3% | growth [10]: 58.3% | growth [11]: 28.4% | growth [12]: 61.7% | growth [13]: 75.2% | growth [14]: 98% | growth [15]: 76.7% | growth [16]: 41.6% | growth [17]: 64.2% | growth [18]: 69.7%

COc1cc(-c2ccc[nH]2)[nH]c1/C=C1\N=C(C)C(C(=O)NC(C)C)=C1C
growth [1]: 40.5% | growth [2]: 42.7% | growth [19]: 39.2% | growth [4]: 9.93% (active) | growth [6]: 13.4% | growth [7]: 14.7% | growth [8]: 8.09% (active) | growth [9]: 26.9% | growth [10]: 21.2% | growth [11]: 1.73% (active) | growth [13]: -9.67% (active) | growth [14]: 47.6% | growth [15]: 44.4% | growth [16]: 40.2% | growth [17]: 18.9% | growth [18]: 23.3% | growth [20]: -1.65% (active)

CC(C)(C)c1ccc(S(=O)(=O)N[C@H]2CC[C@H]3[C@@H]4CCc5cc(O)c([N+](=O)[O-])cc5[C@H]4CC[C@]23C)cc1
growth [1]: 83.5% | growth [2]: 80% | growth [19]: 77.1% | growth [4]: 45.6% | growth [6]: 65.1% | growth [7]: 48.3% | growth [8]: 62.1% | growth [9]: 96.4% | growth [10]: 67.4% | growth [11]: 70.1% | growth [12]: 67.1% | growth [13]: 35.7% | growth [14]: 42.5% | growth [15]: 72.6% | growth [17]: 81.5% | growth [18]: 77.7% | growth [20]: 78.5%

N=C1S/C(=C/c2ccc(-c3ccc4c(c3)C(=O)NC4=O)o2)C(=O)N1c1ccc(Br)cc1
growth [1]: 55.8% | growth [2]: 66.5% | growth [19]: 43% | growth [4]: 34.6% | growth [6]: 35.5% | growth [8]: 45.9% | growth [9]: 55.1% | growth [10]: 27.8% | growth [11]: 21.5% | growth [12]: 18.3% | growth [13]: 46.5% | growth [14]: -28.5% (active) | growth [15]: 39.3% | growth [16]: 22.1% | growth [17]: 87.8% | growth [18]: 47.7% | growth [20]: 36.7%

CNS(=O)(=O)Oc1ccc(-c2ccc3occc3c2)cc1
growth [1]: 95.1% | growth [2]: 93.8% | growth [3]: 102% | growth [4]: 104% | growth [5]: 91.8% | growth [6]: 84% | growth [7]: 93.3% | growth [8]: 99.1% | growth [9]: 111% | growth [10]: 109% | growth [11]: 89.1% | growth [12]: 116% | growth [13]: 100% | growth [14]: 122% | growth [15]: 102% | growth [16]: 92.9% | growth [17]: 98.1% | growth [18]: 107% | growth [20]: 113%

CC(C)(C)OC(=O)CN1CCc2c(sc3ncnc(N/N=C/c4ccccc4Br)c23)C1
growth [1]: 80.2% | growth [2]: 83.4% | growth [3]: 89% | growth [4]: 70.9% | growth [5]: 73.7% | growth [6]: 53.4% | growth [7]: 77.6% | growth [8]: 77% | growth [9]: 62.1% | growth [10]: 94.6% | growth [11]: 16.6% | growth [12]: 93.2% | growth [13]: 65.5% | growth [14]: 70.3% | growth [15]: 76.9% | growth [16]: 99.2% | growth [17]: 84.1% | growth [18]: 92.7% | growth [20]: 73.4%

CC[C@H]1OC(=O)[C@H](C)[C@@H](O[C@H]2C[C@@](C)(OC)[C@@H](O)[C@H](C)O2)[C@H](C)[C@@H](O[C@@H]2O[C@H](C)C[C@H](N(C)C)[C@H]2O)[C@](C)(OC)C/C(C)=C2/O[C@@]1(C)C=C2C
growth [1]: 83.9% | growth [2]: 84.6% | growth [3]: 77.9% | growth [4]: -49.6% (active) | growth [5]: 36.3% | growth [6]: 44.4% | growth [7]: 61.9% | growth [8]: 72% | growth [9]: -47.3% (active) | growth [10]: 76.9% | growth [11]: -19.6% (active) | growth [12]: -80% (active) | growth [13]: -44.2% (active) | growth [14]: 21.3% | growth [15]: 64.1% | growth [16]: 95.5% | growth [17]: 64.7% | growth [18]: 17.7% | growth [20]: -75.1% (active)

CCOC(=O)CN(c1sc(C)c(C)c1C(=O)OCC)S(=O)(=O)c1ccc(C)cc1
growth [1]: 94.3% | growth [2]: 77.2% | growth [3]: 94.1% | growth [4]: 98% | growth [5]: 85.2% | growth [6]: 108% | growth [7]: 91.6% | growth [8]: 92.8% | growth [9]: 108% | growth [10]: 92.1% | growth [11]: 103% | growth [12]: 106% | growth [13]: 72.9% | growth [14]: 92.1% | growth [15]: 107% | growth [16]: 103% | growth [17]: 107% | growth [18]: 98.8% | growth [20]: 107%

COC(=O)C1(O)NC(=C(C#N)C#N)C(C#N)=C1C(=O)c1ccc(OC)c(OC)c1 (stereo not given)
growth [1]: 103% | growth [2]: 93.6% | growth [3]: 96.1% | growth [4]: 100% | growth [5]: 90.3% | growth [6]: 90.3% | growth [7]: 91.9% | growth [8]: 101% | growth [9]: 120% | growth [10]: 111% | growth [11]: 100% | growth [12]: 103% | growth [13]: 119% | growth [14]: 100% | growth [15]: 98.5% | growth [16]: 105% | growth [17]: 104% | growth [18]: 81.7% | growth [20]: 97.9%

CC[C@@H](C(=O)[C@@H](C)[C@@H](O)[C@H](C)[C@@H]1O[C@@H]([C@@H](CC)C(=O)N(CC)CC)CC[C@@H]1C)C1O[C@]2(C=CC(=O)[C@]3(CC[C@@](C)([C@H]4CC[C@](O)(CC)[C@H](C)O4)O3)O2)[C@H](C)C[C@@H]1C (stereo not given in full)
growth [1]: 20% | growth [2]: 13.4% | growth [3]: 31.7% | growth [4]: 18.5% | growth [5]: -17.2% (active) | growth [6]: 8.58% (active) | growth [7]: 28.3% | growth [8]: 34.6% | growth [9]: 12.2% | growth [10]: 68.5% | growth [11]: 19.3% | growth [12]: -27.3% (active) | growth [13]: 25.8% | growth [14]: 28.2% | growth [15]: 46.4% | growth [16]: 4.86% (active) | growth [17]: 44.8% | growth [18]: 19.8%

Oc1ccc(-c2[nH]c3ccccc3c2-c2nc3ccccc3o2)cc1
growth [1]: 77.8% | growth [2]: 78.5% | growth [3]: 67.9% | growth [4]: 86.6% | growth [5]: 67.8% | growth [6]: 60.9% | growth [7]: 58% | growth [8]: 75% | growth [9]: 59.1% | growth [10]: 78.6% | growth [11]: 19.2% | growth [12]: 65% | growth [13]: 48.7% | growth [14]: 91.6% | growth [15]: 69.8% | growth [16]: 72.1% | growth [17]: 82.7% | growth [18]: 112% | growth [20]: 25.1%

OCC1OC(n2cnc3c(NCc4ccco4)ncnc32)C(O)C1O (stereo not given)
growth [1]: 18% | growth [2]: 51.8% | growth [3]: 43.2% | growth [4]: 23.1% | growth [5]: -10.8% (active) | growth [6]: 23.8% | growth [7]: 22.2% | growth [8]: 18.2% | growth [9]: 19.6% | growth [10]: 4.25% (active) | growth [11]: 33% | growth [12]: 65.5% | growth [13]: -5.65% (active) | growth [14]: -13.7% (active) | growth [15]: 44.6% | growth [16]: 26.5% | growth [17]: 21.7% | growth [18]: 86.4% | growth [20]: 31.2%

Clc1ccc(/C=C2\CCCC3C2=Nc2ccccc2NC3c2ccc(Cl)cc2)cc1 (stereo not given)
growth [1]: 83.3% | growth [2]: 100% | growth [3]: 122% | growth [4]: 94.3% | growth [5]: 60.6% | growth [6]: 20% | growth [7]: 78.5% | growth [8]: 114% | growth [9]: 68.2% | growth [10]: 89.2% | growth [11]: 47.2% | growth [12]: 89.7% | growth [13]: 97.6% | growth [14]: 65.3% | growth [15]: 80% | growth [16]: 83.3% | growth [17]: 92.3% | growth [18]: 79.9% | growth [20]: 29.1%

CC(C)(C)OC(=O)N1CCc2c(sc3ncnc(N/N=C/c4ccccc4Br)c23)C1
growth [1]: 74% | growth [2]: 78% | growth [3]: 85.8% | growth [4]: 49.2% | growth [5]: 80.8% | growth [6]: 68.2% | growth [7]: 68.1% | growth [8]: 69.2% | growth [9]: 27.6% | growth [10]: 91.9% | growth [11]: 15.9% | growth [12]: 90.4% | growth [13]: 81.3% | growth [14]: 81.8% | growth [15]: 87.8% | growth [16]: 89.5% | growth [17]: 80.6% | growth [18]: 82.6% | growth [20]: 83.3%

O=C1/C=C/[C@@H](O)[C@@H]2C[C@@H](O)C[C@H]2/C=C/CCC[C@@H](C(F)(F)F)O1
growth [1]: 81.4% | growth [2]: 59.9% | growth [3]: 99.3% | growth [4]: 104% | growth [5]: 99.4% | growth [6]: 88% | growth [7]: 99.3% | growth [8]: 92.6% | growth [9]: 22% | growth [10]: 119% | growth [11]: 92% | growth [12]: 65% | growth [13]: 96.7% | growth [14]: 42.7% | growth [15]: 93.9% | growth [16]: 97.2% | growth [17]: 105% | growth [18]: 51.8%

C/C=C/C1=CN2C(=O)c3cc(OC4OC(C)C(NC)C(C)(O)C4O)c(C)c(O)c3N=C[C@@H]2C1 (stereo not given in full)
growth [1]: -43.7% (active) | growth [2]: 3.31% (active) | growth [3]: -7% (active) | growth [4]: -13.8% (active) | growth [5]: -17.8% (active) | growth [6]: -28.5% (active) | growth [7]: 5.24% (active) | growth [8]: -25% (active) | growth [9]: -49.2% (active) | growth [10]: -12.7% (active) | growth [11]: 4.18% (active) | growth [12]: -51.9% (active) | growth [13]: -10.1% (active) | growth [14]: -40.5% (active) | growth [15]: -35.5% (active) | growth [16]: -25% (active) | growth [17]: -46.1% (active) | growth [18]: -6.48% (active) | growth [20]: -63.2% (active)
